SARS PLpro yeast = blocks SARS-CoV papain-like protease in a yeast assay; AID 485353; 330,000 compounds, 0.19% hits; S. cerevisiae expressing SARS-CoV PLpro, growth rescue; Potency, µM (series often up to 32.9 µM), actives largely listed as activators; calls by dose curve; further: nearly all actives have a fitted effect of over 55% in size
Sm TGR block = inhibitors of Schistosoma mansoni thioredoxin glutathione reductase; Q962Y6; purified TGR, DTNB reduction, TNB absorbance 405 nm; Potency, µM (highest dose often 114 µM), actives largely listed as inhibitors; 360,000 compounds, 3% hits; AID 485364; further: nearly all actives have a fitted effect of over 60% in size
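First, TGR (20 nM dispensed) and NADPH were mixed with compound. Second, a 15 min room-temperature incubation followed. Third, further NADPH and then DTNB were added to start the reaction. Finally, TNB absorbance was monitored kinetically.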
TbPYK inhibitor = blocks Trypanosoma brucei pyruvate kinase | Q57TT1 | TbPYK enzyme, Kinase-Glo Plus ATP luminescence, 45 min | Potency, µM (series often up to 76.8 µM), most hits filed as inhibitors | 410,000 compounds, 0.12% hits | AID 624173; further: nearly all actives have a fitted effect of over 50% in size
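Luminescence from Kinase-Glo Plus, added after a 45-minute room-temperature reaction, served as the end-point read-out. The enzyme and substrate were preincubated with compound before ADP (130 uM final) initiated turnover. Concentration-effect curves came from normalized qHTS data.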
LmPK inh = inhibitors of Leishmania mexicana pyruvate kinase. Potency, µM (top dose mostly 57.5 µM), actives largely listed as inhibitors. AID 1721. purified LmPK, Kinase-Glo ATP luminescence, 1 h. 290,000 compounds, 0.37% hits
Target sequence (Q27686 whole entry, looked up): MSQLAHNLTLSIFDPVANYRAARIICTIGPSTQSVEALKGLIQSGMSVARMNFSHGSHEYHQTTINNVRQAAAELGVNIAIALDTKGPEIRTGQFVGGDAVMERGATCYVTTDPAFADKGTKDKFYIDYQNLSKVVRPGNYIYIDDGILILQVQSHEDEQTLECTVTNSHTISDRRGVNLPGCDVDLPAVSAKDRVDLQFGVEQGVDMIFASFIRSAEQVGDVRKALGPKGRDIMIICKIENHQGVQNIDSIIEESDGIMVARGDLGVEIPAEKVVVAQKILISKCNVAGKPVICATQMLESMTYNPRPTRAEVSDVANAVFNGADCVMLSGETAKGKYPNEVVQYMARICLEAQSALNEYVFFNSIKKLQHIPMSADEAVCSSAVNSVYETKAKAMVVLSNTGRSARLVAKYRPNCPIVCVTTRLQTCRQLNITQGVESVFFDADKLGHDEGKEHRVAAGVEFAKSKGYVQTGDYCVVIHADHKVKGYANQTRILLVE
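In 50 mM imidazole pH 7.2 with 7 mM MgCl2, LmPK (0.1 nM) turned over PEP (0.5 mM) and ADP (0.1 mM) for 1 h at room temperature. Luciferase read-out of ATP.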
NS1 function inh = inhibitors of influenza NS1 protein function; AID 2326; Potency, µM (doses to about 46.1 µM); 270,000 compounds, 0.4% hits; calls by dose curve; further: actives are rising curves; nearly all actives have a fitted effect of over 50% in size
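Growth recovery, yeast-based: influenza A NS1 expressed in S. cerevisiae causes slow growth, and suppressors are detected by OD600. The parent strain without NS1 is used as positive control.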
RE007 growth inh = less growth of the S. pombe RE007 Vpr strain; Potency, µM (top dose mostly 92.2 µM), usual class: inhibitors; S. pombe RE007 Vpr strain, BacTiter-Glo ATP luminescence, 24 h; 360,000 compounds, 0.21% hits; active means well fitted falling curve with a large enough effect; inconclusive means small, poorly fitted or top-dose-only effect; inactive means no such curve, though single readings can be large or run the other way; further: nearly all actives have a fitted effect of over 50% in size
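Fission yeast RE007 carrying one integrated HIV-1 vpr copy, seeded at OD 0.01 in PMG+AL medium with 23 nL pinned compound. Grown 24 h at 30 degrees; viability read by BacTiter-Glo luminescence after 5 min.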
Of the large screens only hits and unclear results are named; the others gave an inactive call. Rows were chosen to be rich in hits. Some 3.3% of all compounds tested hit in one or more screens of this group. Unless noted, the call rests on the fitted dose curve; in most records, active means well fitted curve in the direction sought with a large enough effect; inconclusive means small, poorly fitted or top-dose-only effect, or another doubt; inactive means no such curve, though single readings can be large; an effect the other way counts as inactive or inconclusive.

CO/N=C(/C(=O)N[C@@H]1C(=O)N2C(C(=O)O)=C(COC(N)=O)CS[C@H]12)c1ccco1	none (no result: SARS PLpro yeast, Sm TGR block, LmPK inh, NS1 function inh, RE007 growth inh)
COc1ccc(CN2C=C3C(=O)C(C)(OC(=O)CCc4ccccc4)C(=O)C=C3C=C2c2ccc(C#N)cc2)cc1 (stereo unspecified)	RE007 growth inh inconclusive
O=C1C(=O)N(CCN2CCOCC2)C(c2ccccn2)/C1=C(/O)c1ccc(F)cc1 (stereo unspecified)	Sm TGR block 28.2µM, TbPYK inhibitor inconclusive
O=C(Cc1ccccc1)NCCSCc1ccco1	none
O=C1Oc2ccccc2C(=O)/C1=C\N1C(=O)N/C(=C\c2ccccc2O)C1=O	none (no result: SARS PLpro yeast, Sm TGR block, TbPYK inhibitor, LmPK inh, RE007 growth inh)
Cc1ccc(C2C(C(=O)c3cc4ccccc4o3)=C(O)C(=O)N2CCN2CCOCC2)cc1 (stereo unspecified)	Sm TGR block 32µM
O=S1(=O)C=C(Sc2nc3ccccc3s2)c2ccccc21	Sm TGR block 2.2µM, NS1 function inh inconclusive, RE007 growth inh 10µM
CCc1ccc(NC(=O)N2CCN(c3nnc(C)c4c(C)n(-c5ccc(Cl)cc5)nc34)CC2)cc1	none (no result: SARS PLpro yeast, LmPK inh, NS1 function inh, RE007 growth inh)
O=C(CN1CCOCC1)c1ccc2cc[nH]c2c1	Sm TGR block inconclusive
CCCc1[nH]nc2c1C(c1cc(OC)cc(OC)c1)C(C#N)=C(N)O2 (stereo unspecified)	Sm TGR block 25µM
CCOC(=O)c1c(/N=C/C2=C(O)CCCC2=O)sc(C)c1C	none
Cc1cc(C)nc(OC(=O)c2c(Cl)cc(Cl)cc2Cl)n1	none
COc1ccc(C(=O)n2nc(-c3ccco3)nc2NCc2cccs2)cc1OC	Sm TGR block 20µM (no result: SARS PLpro yeast, LmPK inh, NS1 function inh, RE007 growth inh)
COC(=O)c1ccc([C@H]2C=C(C(=O)O)O[C@@H](OCc3ccc(CO)cc3)C2)cc1	Sm TGR block 10µM
CC(=O)c1cc(O)c2ccccc2c1O	Sm TGR block 8.9µM
Cn1c(=O)c2c([nH]c(=S)n2CCCc2ccccc2)n(C)c1=O	TbPYK inhibitor 2.5µM
COc1ccc(/C=N\NC(=O)c2ccc(F)cc2)cc1COc1ccccc1C(N)=O	Sm TGR block 28µM
O=C(CN1CCCN(Cc2ccccc2F)S1(=O)=O)Nc1ccc(F)c(Cl)c1	none (no result: SARS PLpro yeast, LmPK inh, NS1 function inh, RE007 growth inh)
COCCn1c(C)cc(O)c(C(c2ccccc2F)N2CCN(c3ccccc3)CC2)c1=O (stereo unspecified)	Sm TGR block 4.5µM (no result: SARS PLpro yeast, LmPK inh, NS1 function inh, RE007 growth inh)
Cn1c(=O)cc(OCCCC(=O)Nc2ccc(F)cc2)c2ccccc21	none (no result: SARS PLpro yeast, LmPK inh, NS1 function inh, RE007 growth inh)
COc1cccc(/C=N/NC(=O)C(=O)N2CCCCCC2)c1O	none
O=C(CN1C(=O)NC(CCc2ccccc2)C1=O)Nc1ccc(F)c(F)c1F (stereo unspecified)	none (no result: Sm TGR block, LmPK inh, NS1 function inh)
Cc1ccc(CNC(=O)c2ccc(Cl)c(S(N)(=O)=O)c2)n1C	Sm TGR block inconclusive
Cn1c(=O)n(Cc2ccccc2Cl)c(=O)c2c1[nH]c(=S)n2C	TbPYK inhibitor 7.9µM
O=C(Nc1ccccc1N1CCCC1)c1cc(S(=O)(=O)N2CCOCC2)ccc1Cl	none (no result: LmPK inh, NS1 function inh)
CCCc1[nH]nc2c1C(c1cc(OC)ccc1F)C(C#N)=C(N)O2 (stereo unspecified)	Sm TGR block inconclusive
COc1ccc(OC)c(N(CC(=O)NCCSCc2ccco2)S(=O)(=O)c2ccccc2)c1	Sm TGR block 45µM
O=C(COc1ccccc1[N+](=O)[O-])N/N=C/C=C/c1ccco1	Sm TGR block 35µM
O=C1CC(N2CC=C(c3ccccc3)CC2)C(=O)N1c1ccc(F)cc1 (stereo unspecified)	Sm TGR block 8.9µM, RE007 growth inh inconclusive
COc1cc(Cl)c(C)cc1NC(=O)Cn1ncc2c3ccccc3n(Cc3ccccc3)c2c1=O	none (no result: SARS PLpro yeast, LmPK inh, NS1 function inh, RE007 growth inh)
COc1cc(/C=N/NC(=O)c2cc(-c3cccn3C)n[nH]2)cc(OC)c1OC	Sm TGR block inconclusive
CCCOc1ccc(N2C(=O)CC(N3CC=C(c4ccccc4)CC3)C2=O)cc1 (stereo unspecified)	Sm TGR block 28µM, RE007 growth inh inconclusive
COc1ccc(-c2nc3c(c4c2C[C@H](c2ccccc2)OC4)CN(C(=O)Cc2cccs2)CC3)c(C)c1	none (no result: SARS PLpro yeast, Sm TGR block, TbPYK inhibitor, NS1 function inh, RE007 growth inh)
COCCn1c(N2CCN(c3ccccc3)CC2)nc2c1c(=O)n(C)c(=O)n2C	none
O=C(CN1C(=O)C2(SCC(=O)N2c2cccc(Cl)c2)c2ccccc21)NCCc1ccccc1 (stereo unspecified)	none (no result: SARS PLpro yeast, LmPK inh, NS1 function inh, RE007 growth inh)

From PubChem
